# NLRP3 yeast inh – NALP3 inhibition in yeast. Yeast reconstituted NLRP3/ASC/caspase-1, beta-gal luminescence, 24 h. 0.39% of 330,000 active. inhibition, % at 10 µM;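 active means inhibition of 50% or more; inactive means inhibition below 50%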
# tim10-1 inh – inhibits growth of tim10-1 mutant yeast. 2.2% of 330,000 active. S. cerevisiae tim10-1 ts strain growth, BacTiter-Glo, 24 h. AID 463190. inhibition, % at 20 µM;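 active means inhibition of at least 40%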;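 further: mutant grown at 25 °C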
# TIM10 inh – TIM10 yeast growth inhibition; S. cerevisiae TIM10 strain growth, BacTiter-Glo luminescence, 24 h; inhibition, % at 10 µM; 1.4% of 330,000 active;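 active means inhibition of 40% or more at the single tested concentration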;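 further: wild-type TIM10 isogenic control strain grown at permissive 25 °C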
# V-ATPase pHluor – regulators of yeast V-ATPase proton transport; 0.37% of 350,000 active; AID 504577; response, % at 10 µM; S. cerevisiae, pHLuorin cytosolic pH fluorescence; in the data active means response mostly above about 7.3%, no sharp cut-off; inactive means mostly below about 5.4%; further: actives read high
# tim23-1 inh – growth inhibitors of tim23-1 mutant yeast; S. cerevisiae tim23-1 growth, BacTiter-Glo luminescence, 24 h; inhibition, % at 20 µM; 1.3% of 330,000 active; AID 463212;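 active means growth inhibition of the mutant yeast at or above 50%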;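 further: temperature-sensitive mutant grown at 25 °C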
# NALP1 inh – NALP1 inhibition. S. cerevisiae NALP1/ASC/caspase-1 growth, X-gal OD620, 72 h. inhibition, % at 10 µM. 0.61% of 280,000 active. AID 2071; in the data active means inhibition mostly above about 24%, no sharp cut-off; inactive means mostly below about 32%
# tim10 confirm – TIM10 yeast growth inhibition, confirmed; shares compounds with TIM10 inh; S. cerevisiae tim10 strain growth, BacTiter-Glo luminescence, 24 h; inhibition, % at 10 µM; 63% of 4,600 active;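 active means inhibition of yeast growth at or above a set limit in either of two replicates at 10 µM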; further: this counterscreen used the strain with wild-type TIM10
# Numbers stand for hits; . = inactive; / = no result shown. Only some compounds are listed: those with a hit (about 4.2% of all), similar ones and a draw of the others.
SMILES,NLRP3 yeast inh,tim10-1 inh,TIM10 inh,V-ATPase pHluor,tim23-1 inh,NALP1 inh,tim10 confirm
C=CCCCCCCCCC(=O)Nc1ncccn1,.,.,.,.,.,.,/
Cc1c2ccccc2nc2c(F)c(N(C)C)c(F)c(F)c12,.,.,.,.,.,.,/
COc1ccc(C/C(N)=N/OC(=O)c2ccc(Cl)cc2)cc1,.,.,49,.,.,.,59
O=C(CN1C(=O)c2ccccc2S1(=O)=O)Nc1cc(S(=O)(=O)N2CCCCC2)ccc1Cl,.,.,.,.,.,/,/
COc1ccc(/C=N/NC(=O)c2cnccn2)c(OC)c1OC,.,.,.,.,.,.,/
CN(CC(=O)Nc1ccc(Cl)cc1)C(=O)CNC(=O)c1cccs1,.,.,.,.,.,/,/
Cc1nnsc1S(=O)c1ccc(Cl)cc1 (stereo not drawn),.,.,.,.,.,.,/
COc1cc(C2Nc3cccc4cccc(c34)N2)ccc1O,.,.,.,.,.,.,/
CCN(CC)CCCC(C)Nc1c2ccc(Cl)cc2nc2ccc(OC)cc12 (stereo not drawn),/,/,/,/,/,.,/
O=Cc1[nH]c2ccccc2c1N(C(=O)CCl)c1ccc([N+](=O)[O-])cc1,.,.,41,.,.,.,.
Cc1ccc(S(=O)(=O)NCCCCCC(=O)Nc2c(C)n(C)n(-c3ccccc3)c2=O)cc1,.,.,.,.,.,.,/
Cc1nc2ccc(-c3nc4ccccc4o3)cc2[nH]1,.,.,47,.,.,.,34
Cc1nn(Cc2ccc(Cl)cc2)c(=O)n1N(C)c1ncc(C(F)(F)F)cc1Cl,.,.,55,.,.,.,.
Cc1ccc(CN2C(=O)C(C)(C)Oc3ccc(C(=O)N4CCCCC4)cc32)cc1,.,.,45,.,.,.,.
COc1ccc(CN=Cc2[nH]c3ccc(Br)c(Cl)c3c2O)cc1,.,.,41,.,.,.,.
COCCn1c(C)cc(C(=O)COc2ncnc3ccc(Br)cc23)c1C,.,.,43,.,.,.,.
C=C(C)c1cccc(C(C)(C)NC(=O)Nc2ccc(OC)cc2)c1,.,.,.,.,.,.,/
O=c1c(Cl)c(N/N=C/c2ccc(Br)cc2)cnn1-c1ccccc1,.,.,40,.,.,.,.
Cc1cccc(NC(=S)N=Nc2c(O)[nH]c3ccccc23)c1,.,.,41,.,.,.,37
COc1ccccc1-c1cc(C(F)(F)F)nc(S(=O)(=O)CCCC(=O)NCc2ccc(F)cc2)n1,.,.,50,.,.,.,.
O=C(NCCN1CCN(C(=O)c2ccc([N+](=O)[O-])cc2)CC1)C(=O)Nc1ccc(F)cc1,.,.,.,.,.,.,/
Cc1ccc(C)c(N(CC(=O)NCc2ccco2)C(=O)CCC(=O)Nc2nccs2)c1,.,.,.,.,.,.,/
O=C(c1ccccc1F)N1CCN(c2ccc([N+](=O)[O-])c(NCC3CCCO3)c2)CC1 (stereo not drawn),.,.,.,.,.,.,/
CCc1ccc(/C=C2\SC(N3CCCC3)=NC2=O)cc1,.,.,44,.,.,.,41
COc1cc(SC)ccc1C(=O)Nc1ncc(Cl)cc1Cl,.,.,48,.,.,.,.
SMILES,NLRP3 yeast inh,tim10-1 inh,TIM10 inh,V-ATPase pHluor,tim23-1 inh,NALP1 inh,tim10 confirm
CC(C)COC(=O)C(C#N)c1nc2ccccc2nc1N1CCN(Cc2ccc3c(c2)OCO3)CC1 (stereo not drawn),.,.,49,.,.,.,39
CC(c1ccccc1)n1cc(C(=O)NCc2cccnc2)nn1 (stereo not drawn),.,.,51,.,.,.,.
CCCc1nnc(NC(=O)CCC(=O)NCc2ccc(OC)cc2)s1,.,.,.,.,.,/,/
O=C(c1ccc(CS(=O)c2ccc(F)cc2)o1)N1CCN(C2CCCCC2)CC1 (stereo not drawn),.,.,.,.,.,.,/
O=C(Nc1ccncc1)Nc1cccc(C(F)(F)F)c1,.,.,.,.,.,.,/
CCN1C[C@@H]2[C@@H]3C(=O)N(C)C(=O)[C@@H]3[C@](Cc3ccccc3)(C1=O)N2C(=O)c1ccc(Cl)cc1,/,/,/,.,/,/,/
O=C(Nc1ccc(Oc2ccc3ccccc3c2)cc1)c1ccco1,.,.,43,.,.,.,36
Cc1ccc(NC(=O)CN(C)C(=O)COc2cc(F)ccc2[N+](=O)[O-])cc1,.,.,.,.,.,.,/
COc1ccc(C(=O)N2CCN(S(=O)(=O)c3ccc(Br)cc3)CC2)cc1,.,.,.,.,.,/,/
CC(C)(C)C(=O)Nc1ccc(-c2nc3ccccc3c(=O)o2)cc1,.,.,.,.,.,.,/
Cc1[nH]c(=S)sc1Cc1ccc(Cl)c(Cl)c1,.,.,42,/,.,.,.
CCCn1nnc(NC(=O)c2cccc(Cl)c2)n1,.,.,.,.,.,.,/
O=C1c2ccccc2C(=O)N1SC1CCCCC1,.,.,65,.,.,.,83
CC(=O)Nc1ccc(S(=O)(=O)Nc2cc(S(=O)(=O)N3CCCCC3)ccc2O)cc1,.,.,.,.,.,/,/
O=C(CCl)c1ccc2c(c1)CCN2C(=O)C1CC1,.,.,60,/,.,.,74
Cc1c(C)c(C)c2[nH]c(-c3ccc4c(c3)OCO4)nc2c1C,.,.,82,.,.,.,87
COc1ccccc1CNC(=O)CCNS(=O)(=O)c1cccc2nonc12,.,.,.,.,.,.,/
Cc1ccc(-n2c(C)nc3ccsc3c2=O)cc1,.,.,.,.,.,/,/
CC1CN(C(=O)COc2coc(CN3CCc4ccccc4C3)cc2=O)CC(C)O1 (stereo not drawn),.,.,.,.,.,/,/
N#Cc1ccc(C(=O)OCC(=O)N2CCCC2)cc1,.,.,.,.,.,.,/
Cc1ccccc1OCCn1cnc2cc([N+](=O)[O-])ccc2c1=O,.,.,42,.,.,.,.
O=C(Nc1nc(-c2nc3ccccc3s2)cs1)c1ccco1,.,.,.,.,.,.,/
O=C(Nc1ccc2nc(-c3ccco3)[nH]c2c1)c1ccco1,.,.,54,.,.,.,37
O=C(NC12CC3CC(CC(C3)C1)C2)N1CCN(S(=O)(=O)c2ccc(Cl)cc2)CC1,.,.,43,.,.,.,.
COC(=O)CCC(=O)Nc1nccs1,.,.,.,.,.,.,/
CCCCOc1cccc(/C=N/NC(=O)c2csc(C)c2C)c1,.,.,48,.,.,.,.
Nc1ccc(-c2nc3ccc(-c4nc5ccccc5o4)cc3[nH]2)cc1,.,.,55,.,.,.,.
O=C(Nc1nc2cc3c(cc2s1)OCO3)c1ccco1,/,/,/,.,/,/,/
